# Data taken from PubChem BioAssay AID651644 (National Center for Advancing Translational Sciences (NCATS), 2012).
# Out of some 360,000 compounds screened, about 750 (0.21%) were called active. About 2% were inconclusive and are not listed. Calls come from the whole dose curve; as a rule, active = well fitted falling curve with a large enough effect; inconclusive = small, poorly fitted or top-dose-only effect; inactive = no such curve, though single readings can be large or run the other way. Many of the other results were omitted from the sample, so actives are more common in it than they were.
# Experiment: qHTS Assay for Inhibitors of the HIV-1 protein Vpr; note: nearly all actives have a fitted effect of over 50% in size
# Conditions: S. pombe RE007 Vpr strain, BacTiter-Glo ATP luminescence, 24 h; series mostly up to 92.2 µM; activity change, negative = less growth: at the top concentration
# Source text: Human immunodeficiency virus type 1 (HIV-1), the causative agent of AIDS, contains a protein called viral protein R (Vpr) that plays an important role in the viral life cycle and the pathogenesis of HIV-1.
# These Vpr specific activities include cytoplasmic-nuclear shuttling, induction of cell cycle G2 arrest and cell killing. The cytoplasmic-nuclear shuttling is believed to participate in nuclear transport of the proviral integration complex (PIC). The cell cycle G2 arrest induced by Vpr is thought to suppress human immune functions by preventing T cell clonal expansion and to provide an optimized cellular environment for maximal levels of viral replication. In addition, Vpr induces apoptosis, which may contribute to the depletion of CD4 T cells in HIV-infected patients. Since the Vpr-specific activities have been linked to such clinical manifestation of AIDS as activation of viral replication, suppression of host immune responses and depletion of CD4+ T-lymphocytes, identification of new molecular probes that can inhibit the Vpr activities could potentially provide a new approach to reduce Vpr-mediated detrimental effects in HIV-infected patients, and thus prolong patient's lives. Currently, there are no anti-Vpr drugs.
# A fission yeast (Schizosaccharomyces pombe) model system for the Vpr studies has been developed which measures HIV-1 Vpr-induced cell death. This assay will be used for to screen the NIH Molecular Libraries Small Molecule Repository (MLSMR) identify small molecule HIV-1 Vpr inhibitors.
# NIH Chemical Genomics Center [NCGC]
# NIH Molecular Libraries Probe Centers Network [MLPCN]
# Assay Submitter (PI): Richard Zhao, University of Maryland
# The fission yeast RE007 strain was used, which carries a single integrated copy of HIV-1 vpr gene in the yeast chromosome. The starting culture was frozen stock 100ul of yeast RE007 in 150ml of *PMG+AL medium, Incubation in 30 degree plus 99% humidity for 18 hours. Next day dispensed 2.5ul of PMG+AL medium in each well to 1536 well white solid plate, then 23nL compound were delivered to each well using a pin tool. Check OD for overnight culture and add cell density at 0.01 for each well, incubation in 30 degree plus 99% humidity for 24 hours. After add 5 ul of *BacTiter/Glo detect reagent to each well at room temperature for 5 minutes then to red out results with Viewlux CCD camera.
# % is set by controls: 0 for no effect and ±100 for the full control effect.
SMILES,"activity change, negative = less growth",Potency
Cc1cc(NC(=O)CSc2nccn2-c2ccc([N+](=O)[O-])cc2)no1,11.4% (inactive),–
Cc1cccc(C(=O)Nc2ccccc2-c2nnn(CC(=O)Nc3ccc4c(c3)OCCO4)n2)c1,-8.57% (inactive),–
CCOC(=O)N1CCN(S(=O)(=O)c2cc(Br)cc3c2N(C(=O)C2CC2)CC3)CC1,-1.69% (inactive),–
O=C(Cn1cc(C(F)(F)F)ccc1=O)Nc1ccc2c(c1)OCCO2,1.56% (inactive),–
Cc1nn(CCCC(=O)NCc2ccccc2Cl)c(=O)c2nccn12,-1.04% (inactive),–
CCCCCCCCCCCCn1ccc(=N)cc1,–,11.2 µM (active)
Cc1cc(NC(=O)Cn2nc(C(F)(F)F)c3c2CCCC3)no1,-1.84% (inactive),–
C=CCOc1ccc(/C=C/C(=O)OCC(=O)NC2CCCCCC2)cc1,-3.31% (inactive),–
CCOC(=O)c1ccc(N2C(=O)CC(N3CCC(C(=O)OCC)CC3)C2=O)cc1 (stereo not given),–,12.6 µM (active)
COc1cc(/C=N/NC(=O)Nc2ccccc2)ccc1OCCOc1ccccc1C,12.1% (inactive),–
COc1ccc(N2C(=O)C(CC(=O)Nc3ccccc3)N(Cc3ccc(OC)c(OC)c3)C2=O)cc1 (stereo not given),6.5% (inactive),–
O=C(COc1coc(CN2CCN(c3ccccc3F)CC2)cc1=O)N1CCc2ccccc21,-5.08% (inactive),–
Cc1ccc2nc(SC(C)C(=O)NCc3ccco3)[nH]c2c1 (stereo not given),3.44% (inactive),–
O=C(Nc1cccc2ccccc12)c1[nH]c(-c2ccccc2)c2c1C(=O)N(C1CC1)C2=O,8.14% (inactive),–
Cc1ccc2cc3cc(C(=O)N4CCCCCC4)oc3nc2c1,-12.2% (inactive),–
O=C(CC1C(=O)NCCN1Cc1ccc(-c2ccccc2)cc1)NCc1ccncc1 (stereo not given),-9.23% (inactive),–
CCOc1ccc(-c2ccc(SCC(=O)N3CCOCC3)nn2)cc1,1.07% (inactive),–
CN(C)C(CNC(=O)c1cc(Br)c(Br)s1)c1ccco1 (stereo not given),3.37% (inactive),–
Clc1ccc(-c2nc3ccccn3c2CN2CCSCC2)cc1,-29.7% (inactive),–
Cc1ccc(NC(=O)C2CCC(C(C)(C)C)CC2)cc1S(=O)(=O)N1CCOCC1 (stereo not given),-5.98% (inactive),–
O=C(NC1=CC(=O)c2ccccc2C1=O)c1ccccc1,–,12.6 µM (active)
NC(=O)Nc1ccccc1C(=O)NCCc1ccccc1,-0.111% (inactive),–
Cc1ccc(Cl)c(NC(=O)CN(C)CC(=O)Nc2ccc(F)c(F)c2F)c1Cl,-12.7% (inactive),–
O=C(CCN1CCc2ccccc2C(O)(c2ccccc2)C1)c1ccc2c(c1)OCCO2 (stereo not given),–,5.62 µM (active)
COc1ccc(Br)cc1CNCCc1cccc(Cl)c1,-10.8% (inactive),–
CCC(C)c1ccccc1N1CC(C(=O)N2CCN(S(=O)(=O)c3ccc(F)cc3)CC2)CC1=O (stereo not given),6.94% (inactive),–
O=C(CP(=O)(c1ccccc1)c1ccccc1)N1CCOCC1,-11.2% (inactive),–
O=C(Nc1ccccc1)c1nnsc1S(=O)(=O)c1ccc(Cl)cc1,–,6.31 µM (active)

SMILES,"activity change, negative = less growth",Potency
Cc1cc(C)cc(NC(=O)c2cccc(NC(=O)C3C4CC5OC(=O)C3C5C4)c2)c1 (stereo not given),13.4% (inactive),–
CCc1nc2c(OCCOc3ccccc3)cccn2c1N(C=O)Cc1ccc(OC)cc1,-28.1% (inactive),–
CC1(C(=O)NS(=O)(=O)c2ccc3ccccc3c2)CCN1C(=O)C1(c2ccc(Cl)cc2)CCC1 (stereo not given),11.9% (inactive),–
CCSC1(SCC)N=C(N)C2(C#N)C(c3ccccc3)NC(C)=CC12C#N (stereo not given),–,4.47 µM (active)
CC1(C)CC[C@]2(C(=O)O)CC[C@]3(C)C(=CCC4[C@@]5(C)CC[C@H](O)C(C)(C)C5[C@H](O)C[C@]43C)[C@@H]2C1 (stereo not given in full),65.6% (inactive),–
Cc1cccc(C(=O)N2CCCC(Nc3ccc(C(C)C)cc3)C2)n1 (stereo not given),-10.3% (inactive),–
Cc1ccc(S(=O)Cc2ccc(C(=O)N3CCN(C4CCCCC4)CC3)o2)cc1 (stereo not given),7.22% (inactive),–
CC(NC(=O)COC(=O)c1ccc(Cl)cc1O)c1ccc(F)cc1 (stereo not given),14.6% (inactive),–
O=C(COC(=O)CCCNC(=O)c1ccc(Cl)cc1)Nc1cc(Cl)ccc1Cl,0.174% (inactive),–
COCCCNC(=O)C1CCN(c2ccc(N3CCOCC3)nn2)CC1,-8.78% (inactive),–
O=C(NCCc1ccccn1)c1cccnc1Oc1ccc(Cl)cc1,2.12% (inactive),–
Cc1c(C(=O)NCCN(C)C)oc2ccc(S(=O)(=O)N3CCCC3)cc12,-6.44% (inactive),–
Cc1noc(C)c1S(=O)(=O)N(C)C[C@H]1Oc2ccc(NC(=O)C3CC3)cc2C(=O)N([C@H](C)CO)C[C@@H]1C,12.5% (inactive),–
COc1cc(/C=N/O)cc(Br)c1OCc1cccc(Cl)c1,–,10 µM (active)
Cc1[nH]c(C)c(S(=O)(=O)N2CCC(C)CC2)c1C(=O)N1CCCC1,16% (inactive),–
O=[N+]([O-])c1ccc(C=Nc2ccc(Cl)cc2Cl)s1,–,3.16 µM (active)
Fc1ccccc1N=C1Nc2cccc3cccc1c23,–,25.1 µM (active)
CCc1nnc(NC(=O)CSCc2cc(=O)n3cc(C)sc3n2)s1,7.37% (inactive),–
O=C1C(Cl)=C(Oc2ccccc2)C(=O)c2ccccc21,–,3.16 µM (active)
COc1ccc(CCN(C)C(=O)C23CC4CC(CC(Cl)(C4)C2)C3)cc1OC,10.3% (inactive),–
O=P(c1ccc2c(c1)OCCO2)(N1CCOCC1)N1CCOCC1,-6% (inactive),–
O=C(c1ccc(Cl)c(S(=O)(=O)N2CCCCCC2)c1)N1CCN(c2ccc(O)cc2)CC1,1.01% (inactive),–
O=C(COc1ccccc1Cl)Nc1ccccc1C(=O)NC1CC1,6.03% (inactive),–
Cc1nnsc1C(=O)Nc1cccc(Cl)c1C,-7.71% (inactive),–
O=C(CN1CCN(c2ncccn2)CC1)Nc1ccccc1C(F)(F)F,3.69% (inactive),–
CC(NC(=O)COC(=O)C1CCN(S(=O)(=O)c2ccccc2C(F)(F)F)CC1)c1ccccc1 (stereo not given),-18.4% (inactive),–
C[C@H](CO)N1C[C@H](C)[C@@H](CN(C)Cc2ccc3c(c2)OCO3)OCc2cnnn2CCCC1=O,3.04% (inactive),–
